Measurements published in article PMC7826789 (International Journal of Molecular Sciences, 2021).

Legend:
Settings in all cases: Compound Concentration (nM):1000
[1] = tested on: MAST1
[2] = tested on: T1, MEK1
T1 construct: gene MAP2K1

[3] = tested on: T2, MEK2
T2 construct: gene MAP2K2

[4] = tested on: T3, MEK3
T3 construct: gene MAP2K3

[5] = tested on: T4, MEK4
T4 construct: gene MAP2K4

[6] = tested on: T5, MEK5
T5 construct: gene MAP2K5

[7] = tested on: T6, MEK6
T6 construct: gene MAP2K6

[8] = tested on: MELK
[9] = tested on: MERTK
[10] = tested on: MET(M1250T)
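Note: KINOMEscan scanMAX binding as percent activity remaining versus control; lower means stronger binding.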

Row | Compound | Percent Control [1] | Percent Control [2] | Percent Control [3] | Percent Control [4] | Percent Control [5] | Percent Control [6] | Percent Control [7] | Percent Control [8] | Percent Control [9] | Percent Control [10]
1 | COc1ccc2cc(-c3c(-c4ccncc4)nc(-c4ccc(S(C)(=O)=O)cc4C)n3C)ccc2c1 [SB-633825] | 68% | 85% | 80% | 70% | 72% | 61% | 100% | 84% | 82% | 76%
2 | NS(=O)(=O)c1ccc(N/N=C2\C(=O)Nc3ccc(C(=O)NCCc4c[nH]cn4)cc32)cc1 [GW300660X] | 100% | 93% | 90% | 39% | 100% | 39% | 96% | 15% | 100% | 100%
3 | Nc1ncnc2occ(-c3ccc(NC(=O)Nc4cc(C(F)(F)F)ccc4F)cc3)c12 [GW770249X] | 100% | 98% | 100% | 100% | 100% | 21% | 100% | 53% | 1.4% | 49%
4 | COc1ccc2c(-c3ccnc(Nc4cccc(OC(F)(F)F)c4)n3)cnn2n1 [GW810372X] | 56% | 100% | 100% | 30% | 82% | 72% | 78% | 96% | 100% | 100%
5 | COc1ccc2[nH]c3c4[nH]c5ccc(OC)cc5c4c4c(c3c2c1)C(=O)NC4=O [GW296115X] | 45% | 70% | 59% | 46% | 91% | 0.7% | 97% | 43% | 19% | 88%
6 | CN1CCN(C(=O)c2ccc(NC(=O)Nc3ccc(N(C)c4ccnc(Nc5ccc(CS(C)(=O)=O)cc5)n4)cc3)cc2)CC1.Cl [GW830263A] | 61% | 33% | 40% | 14% | 6% | 0.1% | 82% | 81% | 56% | 2.2%
7 | COc1cccc(-n2ncc3c(N/N=C/c4ccncc4)ncnc32)c1 [GW784752X] | 76% | 98% | 96% | 79% | 97% | 2.3% | 87% | 100% | 86% | 46%
8 | CCn1c(-c2nonc2N)nc2c(C#CC(C)(C)O)nc(OCCNC)cc21.Cl [GSK949675] | 51% | 100% | 100% | 40% | 100% | 100% | 80% | 45% | 80% | 100%
9 | CN(C)c1cc2c(Nc3ccc4c(cnn4Cc4ccccc4)c3)ncnc2cn1 [GW282974X] | 77% | 48% | 50% | 83% | 89% | 0% | 84% | 90% | 96% | 75%
10 | Cc1cc(O)cc(C)c1/C=C/c1cncc(C(N)=O)c1 [GW435821X] | 100% | 81% | 89% | 100% | 100% | 5.3% | 100% | 95% | 100% | 100%
11 | NS(=O)(=O)c1ccc(Nc2ncc(-c3ccccc3)o2)cc1 [GW572399X] | 100% | 100% | 100% | 30% | 86% | 59% | 65% | 100% | 100% | 100%
12 | COc1ccc(COc2ccc(Cc3cnc(N)nc3N)cc2OC)cc1 [GW632580X] | 93% | 90% | 90% | 93% | 100% | 97% | 100% | 100% | 100% | 100%
13 | C[C@@H](Oc1cc(-n2cnc3ccc(OC4CCN(C)CC4)cc32)sc1C(N)=O)c1ccccc1Cl [GSK579289A] | 52% | 94% | 96% | 86% | 98% | 51% | 84% | 70% | 84% | 68%
14 | CCc1ccc(Oc2nccc(-c3c(-c4ccc(F)cc4)ncn3C3CCNCC3)n2)cc1 [SB-242719] | 81% | 93% | 91% | 78% | 100% | 100% | 100% | 88% | 100% | 100%
15 | COc1cccc(-c2c[nH]c3c(N/N=C/c4ccncc4)ncnc23)c1 [GW814408X] | 100% | 95% | 80% | 77% | 100% | 0.1% | 100% | 79% | 94% | 54%
16 | COc1cc(C)c(N(C)C(=O)CN(C)C)cc1Nc1nc(Nc2cccc(F)c2C(N)=O)c2cc[nH]c2n1 [GSK2219385] | 44% | 100% | 100% | 91% | 94% | 85% | 100% | 100% | 87% | 100%
17 | Cl.c1ccc(Cc2nc3ccc(Nc4ncnc5ccccc45)cc3[nH]2)cc1 [GR269666A] | 100% | 100% | 100% | 100% | 100% | 2.6% | 92% | 100% | 100% | 100%
18 | COc1cc(C=NNc2ncnc3c2cnn3-c2ccccc2)ccc1O [GW513184X] | 83% | 76% | 82% | 100% | 100% | 4.6% | 100% | 93% | 93% | 21%
19 | Cl.O=C(Nc1ccc(Oc2ccc3[nH]c(NC(=O)c4ccccc4)nc3c2)cc1)Nc1cc(C(F)(F)F)ccc1F [GW709042A] | 99% | 80% | 98% | 91% | 100% | 51% | 86% | 68% | 8.2% | 78%
20 | Cl.O=S1CCN(Cc2ccc(-c3ccc4ncnc(Nc5ccc(OCc6ccccc6)c(F)c5)c4c3)o2)CC1 [GW576924A] | 65% | 83% | 93% | 100% | 98% | 12% | 91% | 95% | 60% | 100%
